# Data taken from the supplement of paper PMC6555819.
# Key:
# Assay in all cases: PBM binding z-score (relative to random genomic background probes); higher = stronger binding; sequences stand for … in GC…GCGATTGACAGCGTAGAATGAAGG
# [1] = tested on: FXR:RXRa (NR concentration 270 nM, RXRa partner concentration 90 nM)
# In short: (§1)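 Regression normalization was applied to scanned fluorescence from custom Agilent 4×180K protein-binding microarrays. Before scanning, arrays were incubated 1 h with ligand-free nuclear receptor dimers, and binding was detected with antibodies against each partner (one per run). Binding z-scores use the random background probes as reference.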
# [2] = tested on: LXRa:RXRa (NR concentration 270 nM, RXRa partner concentration 90 nM)
# In short: as §1
# [3] = tested on: LXRa homodimer (NR concentration 270 nM)
# In short: as §1
# [4] = tested on: LXRb:RXRa (NR concentration 270 nM, RXRa partner concentration 90 nM)
# In short: as §1
# [5] = tested on: LXRb homodimer (NR concentration 270 nM)
# In short: as §1
# [6] = tested on: PPARa:RXRa (NR concentration 270 nM, RXRa partner concentration 90 nM)
# In short: as §1
# [7] = tested on: PPARg:RXRa (NR concentration 180 nM, RXRa partner concentration 90 nM)
# In short: as §1
# [8] = tested on: PPARg:RXRa 270nM:90nM, anti-RXR (NR concentration 270 nM, RXRa partner concentration 90 nM)
# In short: as §1
# [9] = tested on: PPARg:RXRa 30nM:10nM, anti-RXR (NR concentration 30 nM, RXRa partner concentration 10 nM)
# In short: as §1
# [10] = tested on: PPARg:RXRa 90nM:30nM, anti-RXR (NR concentration 90 nM, RXRa partner concentration 30 nM)
# In short: as §1
# [11] = tested on: PPARg:RXRa DBDmut IVT, anti-RXR (DBD mutation: RXRa K156A/R161A, NR concentration 270 nM, RXRa partner concentration 90 nM)
# In short: as §1
# [12] = tested on: PPARg:RXRa IVT, anti-PPARg (NR concentration 270 nM, RXRa partner concentration 90 nM)
# In short: as §1
# [13] = tested on: PPARg DBDmut:RXRa IVT, anti-PPARg (DBD mutation: PPARg1 K132A/R137A, NR concentration 270 nM, RXRa partner concentration 90 nM)
# In short: as §1
# [14] = tested on: PPARg DBDmut IVT, anti-PPARg (DBD mutation: PPARg1 K132A/R137A, NR concentration 270 nM)
# In short: as §1
# [15] = tested on: PPARg homodimer (NR concentration 180 nM)
# In short: as §1
# [16] = tested on: PXR:RXRa (NR concentration 270 nM, RXRa partner concentration 90 nM)
# In short: as §1
# [17] = tested on: PXR homodimer (NR concentration 270 nM)
# In short: as §1
# [18] = tested on: RARa:RXR (NR concentration 270 nM, RXRa partner concentration 90 nM)
# In short: as §1
# [19] = tested on: RARa homodimer (NR concentration 270 nM)
# In short: as §1
# [20] = tested on: RARb:RXRa (NR concentration 270 nM, RXRa partner concentration 90 nM)
# In short: as §1
Sequence,PBM binding z-score [1],PBM binding z-score [2],PBM binding z-score [3],PBM binding z-score [4],PBM binding z-score [5],PBM binding z-score [6],PBM binding z-score [7],PBM binding z-score [8],PBM binding z-score [9],PBM binding z-score [10],PBM binding z-score [11],PBM binding z-score [12],PBM binding z-score [13],PBM binding z-score [14],PBM binding z-score [15],PBM binding z-score [16],PBM binding z-score [17],PBM binding z-score [18],PBM binding z-score [19],PBM binding z-score [20]
CGTCCAAGCTCAATGCTAGGTCAGTGAAAGCATT,-0.232,-0.0286,0.428,-0.0522,-0.887,0.167,-0.576,-0.605,-0.752,-0.627,0.189,0.0626,-1.2,-1.34,-0.137,0.0332,-0.275,0.319,-0.477,0.961
TCTGCTAGGTCAACGATGGTCATCTAATCTGCTA,3.5,3.34,0.105,2.03,0.0541,3.37,2.78,3.34,2.08,2.79,4.28,4.02,0.183,0.11,0.637,2.1,-0.415,2.56,-0.306,4.09
GCTAGCAGGCCATTTGGGTCACTCTATGACGGGC,0.0268,-0.16,-0.53,-0.351,-0.817,0.925,0.594,0.327,-0.547,-0.167,2.04,2.04,-0.319,-0.713,-0.345,0.138,-0.0419,0.546,-0.641,1.27
TCTTGTAGATCAAAGGTTACGAAAGCCGAAGCCT,2.01,2.2,0.222,2.27,-0.174,4.71,8.72,8.23,7.86,8.98,2.12,3.96,0.521,0.147,1.11,2.41,-0.449,3.28,-0.123,2.14
TCATATAGGTAAAAGGTGAAGGTCGGTGTGGTAA,1.92,1.85,0.375,2.08,0.359,5.23,9.08,8.43,8.12,8.44,5.58,5.14,1.14,0.439,1.92,2.15,1.34,3.07,1.51,2.28
CGTCCAAGGTCAAGGTCAGTGACAGAGACTCGAA,7.96,5.86,1.34,4.71,0.819,5.76,6.3,6.48,2.85,4.82,4.03,4.87,1.18,-0.455,4.7,5.25,1.84,5.72,2.23,5.75
CCTACTGGGCTACGAAAGGTCATTGATTCAGTGA,3.53,6.04,6.54,4.66,0.251,4.28,2.77,4.36,2.08,3.64,3.98,3.65,-0.45,0.321,3.32,5.08,1.74,5.44,0.708,3.88
ACTAGCAGGCCAACTTTGGGTCACTCAAACAAAG,0.261,0.66,0.362,0.931,-0.445,1.53,0.543,0.901,-0.236,0.471,1.25,1.4,0.153,-0.0474,0.721,0.676,-0.281,1.52,-0.417,1.74
TCATGTAGATCAAAGGTTAAGAAAGCCGAAGCCT,1.74,2.28,0.326,2.06,-0.197,4.5,8.22,8.1,7.58,8.85,2.23,3.59,0.546,0.593,1.17,2.12,0.246,3.29,0.881,1.91
CCAAGTAGGTTATGGGGCATTCAGGCAACGGTGA,0.142,0.353,-0.344,0.363,-0.655,2.93,5.23,5.69,4.33,5.84,5.49,4.96,0.251,0.296,1.18,-0.156,-0.101,0.207,0.919,1.05
CCGACTGGGGCAAGCTTACCATAACGCACAGCCA,-0.512,-0.683,-0.49,-0.277,-1.15,0.0607,0.938,0.116,-0.5,-0.274,3.86,2.37,-0.563,-1.13,-0.678,-0.729,-0.611,-0.807,-0.606,0.697
TCATATAGGTAATACAGGTTAAAGTCGGCATCTA,1.72,2.72,2.2,1.82,0.603,2.28,1.93,2.74,4.37,3.53,4.34,3.27,1.19,1.83,1.52,1.32,0.749,1.97,1.97,0.992
CCTGCTCGGTCATGGTCAGCTAATCTACAGTATG,0.209,0.33,0.0504,-0.0325,-0.00908,0.0849,0.0527,-0.261,-0.454,-0.32,0.829,0.464,-0.762,-0.953,-0.491,-0.351,-0.822,-0.293,-0.596,2.46
